Screens: PubChem, Broad Institute
This is a sample that favours compounds with a hit; in the whole collection about 6.7% have one here.
Pf Dd2 inh = blocks growth of Plasmodium falciparum Dd2 parasites; AID 1159554; P. falciparum Dd2 growth, SYBR Green, 72 h; stronger effect = lower value; activity change, % at 10 µM; 94,000 compounds, 2.3% hits; in the data active means activity change below about -80%; inconclusive means no clear call, values can overlap the other calls
C diff growth = inhibitors of Clostridium difficile growth; Clostridium difficile clinical isolate growth, OD600, 24 h; stronger effect = lower value; growth activity, negative = inhibition, % at 16 µg/mL (by protocol); 86,000 compounds, 0.25% hits; AID 1259249;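 active means mean growth activity at or below -80% and every replicate also at or below -80%; inconclusive means mean at or below -80% but some replicate above -80%; inactive means mean growth activity above -80%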;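 further: 0% = DMSO wells and -100% = levofloxacin 16 µg/mL wells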
Tcruzi prolif = blocks T. cruzi growth in NIH3T3 culture. T. cruzi beta-gal in NIH3T3, GalScreen luminescence, 90 h. inhibition, % at 8.34 µM. 77,000 compounds, 5.9% hits. AID 624255;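 active means mean inhibition above about 93%, with at least 55% of replicates each passing it, limit read from the data, passing the limit was not always enough; inconclusive means only one of those two conditions holds; inactive means neither condition holds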
An asterisk follows results filed as active; ! = not confirmed by another sample.

Results for COc1ccc(NC(=O)N(C)C[C@H]2OCCCC[C@H](C)Oc3ccc(NC(=O)Nc4cccc5ccccc45)cc3C(=O)N([C@H](C)CO)C[C@H]2C)cc1 ?
Pf Dd2 inh: -86*; C diff growth: 3; Tcruzi prolif: -23

Results for Cc1ccc(S(=O)(=O)N(C)C[C@H]2OCCCC[C@H](C)Oc3ccc(NC(=O)c4ccccc4)cc3C(=O)N([C@H](C)CO)C[C@H]2C)cc1 ?
Pf Dd2 inh: -81*; Tcruzi prolif: 71

Results for O=C(Nc1cccc(F)c1)N1CCCCN2[C@@H](CO)[C@@H](c3ccc(-c4ccccc4F)cc3)[C@@H]2C1 ?
Pf Dd2 inh: -50; C diff growth: -98*; Tcruzi prolif: 70

How did Cc1ccc(S(=O)(=O)N[C@H]2CC[C@H](CCn3cc(C(C)C)nn3)O[C@H]2CO)cc1 do in these assays?
Pf Dd2 inh: -30; C diff growth: -5; Tcruzi prolif: 41

Results for CC(C)NC(=O)N[C@@H]1C=C[C@@H](CC(=O)NCCCN(C)C)O[C@H]1CO ?
Pf Dd2 inh: 42; Tcruzi prolif: -3

How did O=C(Nc1ccccc1)N1CCCCN2[C@H](CO)[C@@H](c3ccc(C#CC4CC4)cc3)[C@@H]2C1 do in these assays?
Pf Dd2 inh: -9; C diff growth: 18; Tcruzi prolif: 86

How did C[C@H](NC(=O)C[C@H]1C[C@@H]2c3cc(NC(=O)Nc4ccc(C(F)(F)F)cc4)ccc3O[C@@H]2[C@@H](CO)O1)c1ccccc1 do in these assays?
Pf Dd2 inh: -16; C diff growth: 7; Tcruzi prolif: 20

Results for C[C@@H]1CCCCO[C@@H](CN(C)S(=O)(=O)c2cn(C)cn2)[C@H](C)CN([C@H](C)CO)C(=O)c2cc(NS(=O)(=O)c3ccccc3)ccc2O1 ?
Pf Dd2 inh: 23; C diff growth: 0; Tcruzi prolif: 8

How did CO[C@@H]1CN(C)C(=O)c2cc(NC(=O)Nc3ccc(Cl)c(Cl)c3)ccc2OC[C@H](C)NC[C@@H]1C do in these assays?
Pf Dd2 inh: -67; C diff growth: -97*; Tcruzi prolif: -42

Results for C[C@@H]1CCCCO[C@@H](CN(C)Cc2ccccc2)[C@@H](C)CN([C@H](C)CO)C(=O)c2cc(NC(=O)CCCCCC(=O)Nc3ccccc3N)ccc2O1 ?
Pf Dd2 inh: -84*; C diff growth: -8

Results for CO[C@H]1CN(C)C(=O)c2ccc(NC(=O)C3CCC3)cc2OC[C@@H](C)N(C(=O)NC(C)C)C[C@@H]1C ?
Pf Dd2 inh: -2; C diff growth: 5; Tcruzi prolif: -2

Results for C[C@H]1CN([C@@H](C)CO)C(=O)Cc2cc(NS(=O)(=O)c3ccccc3)ccc2O[C@H]1CN(C)S(=O)(=O)c1ccc(Cl)cc1 ?
Pf Dd2 inh: -52; C diff growth: 57; Tcruzi prolif: 22

Results for CCCNC(=O)N1[C@@H](C#N)[C@H](c2ccc(-c3ccccc3F)cc2)[C@@H]1CO ?
Pf Dd2 inh: -63; C diff growth: -5; Tcruzi prolif: 34

Results for C[C@@H]1CCCCO[C@H](CN(C)Cc2ccc(C(F)(F)F)cc2)[C@@H](C)CN([C@@H](C)CO)C(=O)c2cc(NC(=O)CCCN(C)C)ccc2O1 ?
Pf Dd2 inh: -88*; C diff growth: 1; Tcruzi prolif: 62

Results for C[C@H]1CCCCO[C@H](CN(C)C(=O)Nc2ccccc2)[C@@H](C)CN([C@@H](C)CO)C(=O)c2cc(NC(=O)Cc3ccccc3)ccc2O1 ?
Pf Dd2 inh: -51; Tcruzi prolif: 40

What do the screens show for `C[C@@H]1CN([C@@H](C)CO)S(=O)(=O)c2ccc(/C=C/c3ccccc3)cc2O[C@@H]1CN(C)C(=O)c1ccccc1`?
Pf Dd2 inh: -68; C diff growth: -1; Tcruzi prolif: 127*

What do the screens show for `Cc1ccc(S(=O)(=O)N(C)C[C@H]2OCCCC[C@H](C)Oc3ccc(NC(=O)Nc4ccc(F)cc4)cc3C(=O)N([C@@H](C)CO)C[C@H]2C)cc1`?
Pf Dd2 inh: -82*; Tcruzi prolif: 59

What do the screens show for `C[C@H](CO)N1C[C@H](C)[C@H](CN(C)C(=O)Nc2ccc3c(c2)OCO3)Oc2c(NC(=O)NC3CCCCC3)cccc2C1=O`?
Pf Dd2 inh: -5; C diff growth: 14; Tcruzi prolif: -6

What do the screens show for `N#Cc1ccc(-c2ccc3c(c2)[C@H]2[C@H](CCN2C(=O)C2CCC2)[C@H](CO)N3)cc1`?
Pf Dd2 inh: -69; C diff growth: -1

How did CCCC#Cc1ccc([C@@H]2[C@@H](CO)N(C(=O)CN3CCOCC3)[C@H]2C#N)cc1 do in these assays?
Pf Dd2 inh: 31; C diff growth: 4; Tcruzi prolif: inconclusive

How did COc1ccc(NC(=O)N2CC3(C2)CN(C(=O)C2CCC2)[C@H](CO)c2c3c3ccc(OC)cc3n2C)cc1 do in these assays?
Pf Dd2 inh: -88*; C diff growth: -2

What do the screens show for `O=S(=O)(c1ccc(F)cc1)N1CCCCN2[C@H](CO)[C@@H](c3ccc(C#CC4CC4)cc3)[C@@H]2C1`?
Pf Dd2 inh: -9; C diff growth: -1; Tcruzi prolif: 44

Results for COCCNC(=O)C[C@@H]1C[C@H]2c3cc(NC(=O)CC4CC4)ccc3O[C@H]2[C@@H](CO)O1 ?
Pf Dd2 inh: 24; C diff growth: -2; Tcruzi prolif: 0

What do the screens show for `COc1ccc(-c2ccc([C@H]3[C@H]4CN(C(=O)c5ccccn5)CC(=O)N4[C@H]3CO)cc2)cc1`?
Pf Dd2 inh: -40; C diff growth: 2

What do the screens show for `C[C@@H]1CCCCO[C@@H](CN(C)Cc2ccc(C(F)(F)F)cc2)[C@H](C)CN([C@H](C)CO)C(=O)c2cc(NS(=O)(=O)c3ccc(Cl)cc3)ccc2O1`?
Pf Dd2 inh: -36; C diff growth: 25; Tcruzi prolif: 93

What do the screens show for `C[C@@H]1CN([C@@H](C)CO)C(=O)c2c(c3ccccc3n2C)-c2ccccc2CO[C@@H]1CN(C)C(=O)Nc1cccc(Cl)c1Cl`?
Pf Dd2 inh: -92*; C diff growth: 54

How did CO[C@H]1CC[C@H]2CCN(C)C(=O)[C@H](C)[C@H](OC)CN(C)C(=O)c3cc(C#N)ccc3OC[C@H]1O2 do in these assays?
Pf Dd2 inh: 16; Tcruzi prolif: -46

How did C[C@@H]1CCCCO[C@H](CN(C)C(=O)Nc2ccc3c(c2)OCO3)[C@@H](C)CN([C@H](C)CO)C(=O)c2cc(NS(=O)(=O)c3ccccc3)ccc2O1 do in these assays?
Pf Dd2 inh: 20; C diff growth: -10; Tcruzi prolif: 41

Results for CCC(=O)N1CC[C@@H]2[C@H]1c1cc(-c3ccccc3)ccc1N[C@@H]2CO ?
Pf Dd2 inh: 31; C diff growth: -20; Tcruzi prolif: 43

How did O=C(C[C@H]1C[C@@H]2c3cc(NC(=O)NC4CCCC4)ccc3O[C@@H]2[C@H](CO)O1)NCCc1ccccc1 do in these assays?
Pf Dd2 inh: -8; C diff growth: 11

How did O=C(C[C@H]1CC[C@H]2[C@@H](COC[C@@H](O)CN2C(=O)Nc2ccc(Cl)c(Cl)c2)O1)NCc1ccc(F)cc1 do in these assays?
Pf Dd2 inh: -8; C diff growth: -53; Tcruzi prolif: -49

Results for O=C(C[C@H]1CC[C@H]2[C@@H](COC[C@H](O)CN2C(=O)Nc2cc(Cl)cc(Cl)c2)O1)N1CCOCC1 ?
C diff growth: -96*!; Tcruzi prolif: 17

What do the screens show for `C[C@@H]1CCCCO[C@@H](CN(C)S(=O)(=O)c2ccc(F)cc2)[C@@H](C)CN([C@@H](C)CO)C(=O)c2cc(NC(=O)Nc3cccc4ccccc34)ccc2O1`?
Pf Dd2 inh: -84*; C diff growth: 4; Tcruzi prolif: 61

Results for C[C@@H]1CN([C@H](C)CO)C(=O)c2cccc(NS(C)(=O)=O)c2O[C@H]1CN(C)Cc1ccc(C(=O)O)cc1 ?
Pf Dd2 inh: 25; C diff growth: -5; Tcruzi prolif: 21
